We go through 40 compounds from ChEMBL document CHEMBL1157539, “Thousands of chemical starting points for antimalarial lead identification” (Nature, 2010).

The test deals with HepG2. The experiment in a line: GSK_TCMDC: Percent inhibition of human HepG2 cell line. Test compounds present at 10uM. Format: functional.
A word on the Inhibition: it is how much of the control response was suppressed. A high value points to a strong effect. `Cc1ccc(-c2noc(COc3ccccc3C(=O)NC3CCCC3)n2)cc1` returned an Inhibition of 9%.

`CN1CCCC1CCNCc1cccc(-c2cnc(N3CCCC(C)(C)C3)nc2)c1` (stereo not given) had an Inhibition of 99%.

`Cc1cccc2nc(-c3ccc(-c4ccc(CNCCN5CCNCC5)cc4)s3)[nH]c12.O=C(O)C(F)(F)F`: the Inhibition amounted to 30%.

The compound `Oc1ccc(Cl)c2c1C(c1ccccc1)=NCC2` returned an Inhibition of 0%.

`O=C(CC1NC(=O)c2ccccc21)Nc1ccc(-c2cccc(-c3nc4cc(C(F)(F)F)ccc4[nH]3)c2)cc1` (stereo not given) displayed an Inhibition of 69%.

Take `Cc1ccc(C2(C)CN(CCCOc3cccc(-c4ccc(C(=O)NC(C)C)cc4)c3)CCO2)cc1` (stereo not given): the Inhibition was determined as 15%.

`COc1ccc(OC)c(-c2ccc(O)c(CNCC(C)c3ccccc3)c2)c1` (stereo not given) gave an Inhibition of 26%.

Turning to `O=C(O)C(F)(F)F.c1cc(CNCCc2ccncc2)cc(-c2ccc(-c3nc4ccccc4[nH]3)s2)c1`, the Inhibition is reported as 1%.

The compound `COc1cc([N+](=O)[O-])ccc1NC(=O)c1cc(Cl)ccc1O` registered an Inhibition of 92%.

The compound `O=C(/C=C/c1ccc(Cl)c(Cl)c1)NCCCCCCN1CCN(C(=O)Nc2ccc(F)c(Cl)c2)CC1` displayed an Inhibition of 40%.

In turn, `Oc1ccc(Cl)cc1-c1cc(C(F)(F)F)nc(-c2ccccc2)n1` displayed an Inhibition of 20%.

In the case of `CC(=O)OCCN1C(=O)c2ccc3c4c(ccc(c24)C1=O)C(=O)N(CCOC(C)=O)C3=O`, the Inhibition came out at 2%.

For the compound `CCOc1ccc(NC(C)=O)c(O)c1`, the Inhibition came to 6%.

In the case of `COc1ccc(NC(=O)[C@H](Cc2ccccc2)Nc2cc(C)nc(Nc3ccccc3)n2)cc1.O=C(O)C(F)(F)F`, the Inhibition is 0%.

As for `Cc1cc(CNCCCCCCCNCc2ccc(-c3ccccc3)cc2)ccc1O`, the Inhibition is recorded as 49%.

In turn, `COc1cc2ccccc2cc1CNCCCCCCNCc1cc2ccccc2cc1OC.CS(=O)(=O)O` came in with an Inhibition of 98%.

For the compound `Cc1cc(N[C@@H](CC(C)C)C(=O)Nc2ccccc2)nc(NCCc2ccc(F)cc2)n1.O=C(O)C(F)(F)F`, the Inhibition was 8%.

Turning to `OC(c1ccc(Cl)cc1)(c1ccc(Cl)cc1)C(c1ccc(Cl)cc1)n1ccnc1` (stereo not given), the Inhibition is on record as 15%.

Compound `Cc1csc(-c2nc(NCCc3c(C)noc3C)ncc2-c2ccsc2)n1` showed an Inhibition of 6%.

In turn, `CCCn1c(Sc2ccc(C#N)c([N+](=O)[O-])c2)nnc1-c1ccc(N(C)C)cc1` registered an Inhibition of 18%.

Take `O=C(O)C(F)(F)F.OCCN1CCN(Cc2ccc(-c3ccc(-c4nc5cc(F)ccc5[nH]4)cc3)cc2)CC1`: the Inhibition is listed as 33%.

`S=C(NCCCCCN1CCC(c2c[nH]c3ccccc23)CC1)Nc1cccc(I)c1` returned an Inhibition of 69%.

Consider `O=C(NCc1ccccc1)OC1CNCCC1c1ccc(C(O)Cc2ccccc2)cc1.O=C(O)C(F)(F)F` (stereo not given), for which the Inhibition is 8%.

With `COc1ccc2nccc([C@@H](O)CN3CCC(NCc4ccc5cccc(O)c5n4)CC3)c2n1.CS(=O)(=O)O`, the Inhibition is recorded as 8%.

`NCCCNc1ccnc2cc(Cl)ccc12` gave an Inhibition of 14%.

`O=C(c1ccc(F)cc1)N1CCOC(CCN2CCC(c3ccccc3)CC2)(c2ccc(Cl)c(Cl)c2)C1` (stereo not given) gave an Inhibition of 29%.

Compound `Cc1nc2ccc3ccc(CNc4ccc(C(=O)CC(CCC(=O)O)C(=O)O)cc4)cc3c2c(=O)[nH]1.[Cl-].[Na+]` (stereo not given) registered an Inhibition of 51%.

The compound `CCn1cc(CN2CCCC(C(=O)Nc3ccc(-c4nc5ccccc5[nH]4)cc3)C2)cn1` (stereo not given) displayed an Inhibition of 8%.

As to `Fc1ccc2[nH]c(-c3cccc(-c4ccc(CN5CCN(CCN6CCOCC6)CC5)cc4)c3)nc2c1.O=C(O)C(F)(F)F`, the Inhibition worked out at 30%.

For `Cc1noc(C)c1C(=O)N1CCc2cc3nccc(N4CCN5CCC[C@H]5C4)c3cc21`, the Inhibition stood at 7%.

In turn, `CS(=O)(=O)c1ccc2c(c1)CCN(CCC1CCC(NC(=O)c3cc4cccc(Br)c4[nH]3)CC1)CC2` (stereo not given) came in with an Inhibition of 27%.

Consider `CCN(C)CCCn1c(N(C)C)nc2cc(-n3cnc4cc(-c5ccc(Cl)cc5)sc4c3=O)ccc21.O=C(O)C(F)(F)F`, for which the Inhibition worked out at 83%.

With `O=S(=O)(c1cccc2cccnc12)N1CCN(C2CCCCC2)CC1`, the Inhibition worked out at 15%.

`COc1ccc2nccc([C@@H](O)CN3CCC(NC(=O)C(=Cc4ccc(Cl)cc4Cl)c4ccc(-c5ccccc5)cc4)CC3)c2c1` gave an Inhibition of 1%.

For `CN1CCC(NCc2ccc(-c3ccc(C(F)(F)F)cc3)cc2)CC1`, the Inhibition is on record as 54%.

For the compound `CC(C)n1c(C2CCN(CC3CCN(C(=O)/C=C/c4ccc(Cl)c(Cl)c4)CC3)CC2)nc2ccccc21`, the Inhibition stood at 36%.

The compound `Cc1ccccc1C1CCN(C2CCC(NC(=O)/C=C/c3ccc(F)c(F)c3)CC2)CC1` (stereo not given) displayed an Inhibition of 34%.

In turn, `COc1ccccc1C1CCN(C2CCC(NC(=O)/C=C/c3cc(C(F)(F)F)ccc3F)CC2)CC1` (stereo not given) displayed an Inhibition of 39%.

Consider `O=C(NCc1cccc2ccccc12)C(c1cc2ccccc2o1)N1CCN(C(c2ccccc2)c2ccccc2)CC1` (stereo not given), for which the Inhibition is recorded as 0%.

In the case of `CCN(CCCN1CCCCC1)c1cc(C)nc(Nc2cc(Cl)cc(Cl)c2)n1.O=C(O)C(F)(F)F`, the Inhibition is listed as 34%.
